PLK1 PBD inh = inhibitors of human PLK1 polo-box domain binding. P53350. Plk1 PBD binding of FITC phosphopeptide, fluorescence polarization. Potency, µM, for inactives: max response, negative = inhibition, usual class: inhibitors. 360,000 compounds, 2.8% hits. AID 720504; also: potency is read from the fitted curve at half-maximal effect; series mostly up to about 57 µM; % is scaled to controls: 0 for no effect and ±100 for the full control effect; nearly all actives have a fitted effect of over 65% in size
Target sequence (P53350 whole entry, looked up, the tested form may be a part): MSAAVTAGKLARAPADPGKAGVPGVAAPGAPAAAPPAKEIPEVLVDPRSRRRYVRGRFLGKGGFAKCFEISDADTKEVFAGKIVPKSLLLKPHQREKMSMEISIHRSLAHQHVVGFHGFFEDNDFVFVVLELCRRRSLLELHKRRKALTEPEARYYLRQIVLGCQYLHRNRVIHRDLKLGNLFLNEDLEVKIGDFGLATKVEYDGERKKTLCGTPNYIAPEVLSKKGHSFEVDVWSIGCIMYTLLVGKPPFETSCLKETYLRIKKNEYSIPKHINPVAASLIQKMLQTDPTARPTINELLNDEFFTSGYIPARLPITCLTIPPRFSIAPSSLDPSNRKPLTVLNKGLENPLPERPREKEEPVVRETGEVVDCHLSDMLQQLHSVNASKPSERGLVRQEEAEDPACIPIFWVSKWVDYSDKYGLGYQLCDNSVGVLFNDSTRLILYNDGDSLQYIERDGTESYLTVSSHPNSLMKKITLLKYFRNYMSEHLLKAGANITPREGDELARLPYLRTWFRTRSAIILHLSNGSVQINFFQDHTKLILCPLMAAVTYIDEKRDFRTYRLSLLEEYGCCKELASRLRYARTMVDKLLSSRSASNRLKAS
VDR inh = vitamin D3 receptor (human) inhibition. VDR-SRC2-3 peptide fluorescence polarization, 2 h. Potency, µM, without a hit: max response, negative = inhibition, most hits filed as inhibitors. AID 504847. 400,000 compounds, 0.93% hits. P11473; also: potency is read from the fitted curve at half-maximal effect; % is scaled to controls: 0 for no effect and ±100 for the full control effect
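Reagent solutions, kept cold and dark, are dispensed first; compounds are then pinned in at 23 nl, plates briefly spun, and incubated 2 h at ambient temperature. Inhibition of VDR–SRC2-3 peptide binding is read by fluorescence polarization.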
uPA surface inh = inhibitors of cell surface uPA generation; Potency, µM (doses to about 38.3 µM), without a hit: at the highest dose activity change, negative = inhibition, hits mostly inhibitors; 330,000 compounds, 0.31% hits; cell surface uPA generation assay, qHTS; active = well fitted inhibition curve with a large enough effect; inconclusive = small, poorly fitted or top-dose-only effect; inactive = no such curve, though single readings can be large or run the other way; tested in mouse RAW 264.7 cells; also: potency is read from the fitted curve at half-maximal effect; % is scaled to controls: 0 for no effect and ±100 for the full control effect; nearly all actives have a fitted effect of over 55% in size
TSHR antagonist = blocks TSH signaling through the human TSH receptor | 330,000 compounds, 0.2% hits | AID 504810 | TSHR-expressing cells, TSH-stimulated cAMP HTRF, 2 h; stronger effect = lower value | P16473 | activity change, negative = inhibition, % at 11.5 µM;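 active = activity change below a set negative limit, meaning inhibition stronger than a set level, cut at about -70% in these data; inconclusive = activity change between two set negative limits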; also: % is scaled to controls: 0 for no effect and ±100 for the full control effect
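Freshly harvested TSHR cells receive pin-tooled compound, then EC80 TSH at 4nM final. After 2 hours at 37 deg C, antibody in lysis buffer and cAMP-d2 are added; 30 minutes at ambient temperature precede the HTRF read.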
PTAP TSG101 blk = blocks PTAP/TSG101 interaction to inhibit HIV-1 budding; Q99816; Fluorescence polarization, FITC-PTAP peptide / Tsg101 binding; Potency, µM (highest dose often 115 µM), inactives show top-dose activity change, negative = inhibition, most hits filed as inhibitors; 340,000 tested, under 10 active; AID 493005; active = well fitted inhibition curve with a large enough effect in the main read-out, with a control signal flat, not every such curve was filed as active; inconclusive = small, poorly fitted or top-dose-only effect, or effect the other way, or a change in a side signal; inactive = no such curve, though single readings can be large or run the other way; also: potency is read from the fitted curve at half-maximal effect; % of control where 0% means no effect
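Fluorescence polarization binding of Tsg101 binding domain (10 uM final) to FITC-labeled PTAP peptide (50 nM final) in HEPES pH 7.5 buffer with NaCl, Tween 20, EDTA, TCEP. Compounds added before peptide; binding 20 min at RT.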
* hit, by the source's call; u = inconclusive; x = no result given. Hits are enriched below; roughly 3.1% of the tested compounds scored in any of these assays. Unless noted, calls follow the shape of the dose curve; as a rule, active = well fitted curve in the direction sought with a large enough effect; inconclusive = small, poorly fitted or top-dose-only effect, or another doubt; inactive = no such curve, though single readings can be large; an effect the other way counts as inactive or inconclusive.

SMILES	PLK1 PBD inh	VDR inh	uPA surface inh	TSHR antagonist	PTAP TSG101 blk
CC(C)c1ccc(C2c3[nH]c4ccccc4c3C[C@H]3C(=O)N(c4ccccc4C(=O)N4CCC[C@@H]4C(=O)O)C(=O)N23)cc1 (stereo partly drawn)	42µM*	-1%	11%	-8	-2%
O=C(Nc1ccc(O)c2c(=O)cc(-c3ccccc3Cl)oc12)c1cc(Cl)cc(Cl)c1	x	7%	x	x	x
O=C(O)c1c(Cl)c(Cl)c(Cl)c(Cl)c1-c1c2cc(I)c(=O)c(I)c-2oc2c(I)c(O)c(I)cc12	x	5.6µM*	x	x	x
CC(Sc1ccc(Cl)cc1)C(=O)NCC(c1ccco1)N1CCCCC1 (stereo not drawn)	-5%	-12%	2%	3	-6%
COc1ccc(CCNC(=O)C2CC(=O)N(c3ccc(C)cc3)C2)cc1OC (stereo not drawn)	4%	-4%	-12%	-3	-1%
CCOc1ccc(C(=O)NCC(c2ccc3c(c2)OCO3)N2CCN(c3ccc(F)cc3)CC2)cc1 (stereo not drawn)	x	-1%	x	x	x
O=C(NNc1c2ccccc2nc2ccccc12)c1ccccc1O	-1%	8%	3%	-35	0%
CN(C)S(=O)(=O)c1ccc2[nH]cc(/C=C/c3nc4ccccc4c(=O)n3-c3ccccc3)c2c1	-5%	-10%	-18%	-20	-5%
O=C(CCS(=O)(=O)c1ccc(F)cc1)Nc1nc(-c2ccccn2)cs1	-8%	-21%	-6%	-110*	6%
O=c1c2c3c(sc2n(Cc2ccccc2F)c(=O)n1-c1ccc(Cl)cc1)CCCC3	x	-15%	x	x	x
CC(=O)NNC(=O)CC(=O)Nc1nc(C23CC4CC(CC(C4)C2)C3)cs1	-11%	u	-6%	-4	-2%
CCOc1cccc(CNc2ccc(O)cc2)c1OCc1ccc(Cl)cc1Cl	-6%	50µM*	-11%	-18	-5%
COC(=O)c1nnn(-c2ccc(Br)cc2)c1C(=O)OC	x	-7%	x	x	x
O=C1C2C3C=CC(CNS(=O)(=O)c4ccccc4)(O3)C2C(=O)N1c1ccc(Cl)cc1 (stereo not drawn)	-6%	79µM*	-8%	8	0%
COc1cccc(-c2nc(SCC(=O)Nc3nc(-c4ccccc4)c(C)s3)[nH]c(=O)c2C#N)c1	21µM*	-13%	2%	-6	-11%
CCOc1ccc2nc(N(Cc3cccnc3)C(=O)c3ccc4c(c3)OCCO4)sc2c1	x	10%	x	x	x
COC(=O)c1c(C)cc(O)cc1O	1%	1%	14%	x	0%
CCOC(=O)N1CCN(c2c(NCc3ccc(Cl)cc3)c(=O)c2=O)CC1	5%	-4%	2.8µM*	-7	0%
CCOc1ccc(-n2nc3cc(C)c(NC(=O)c4cc(OCC)c(OCC)c(OCC)c4)cc3n2)cc1	x	-7%	x	x	x
COc1ccc(-c2csc(NC(=O)Cc3ccccc3)n2)cc1OC	-7%	15%	-4%	7	-5%
CC1CCN(CCCn2c(=S)[nH]c3c(sc4ccccc43)c2=O)CC1	-8%	-14%	-4%	-3	0%
COC(=O)c1cccc(Cn2c(Cl)c(/C=N/Nc3ccccc3C)sc2=O)c1	-4%	-24%	-7%	-10	6%
COc1ccc(C(c2c(C)[nH]n(C(N)=S)c2=O)C(C#N)C#N)cc1 (stereo not drawn)	21µM*	28µM*	-6%	-10	-7%
Cc1ccc(NC(=O)c2cnn(-c3ccccc3)c2NC(=O)c2ccco2)cc1	3.4µM*	-22%	2%	6	-2%
O=C1NC(=O)/C(=C\c2ccccc2OCc2ccc([N+](=O)[O-])cc2)N1	24µM*	-21%	-7%	-11	-7%
SMILES	PLK1 PBD inh	VDR inh	uPA surface inh	TSHR antagonist	PTAP TSG101 blk
Cc1c(C(=O)Nc2cccc(-c3nc4ccccc4s3)c2)oc2ccccc12	x	5%	x	x	x
Cc1ccc(S(=O)(=O)n2[nH]c(=O)c(CCO)c2C)cc1	-12%	14%	2%	1	-6%
CCOc1ccc(-n2nc3ccc(NC(=O)COc4ccccc4C)cc3n2)cc1	x	-9%	x	x	x
CC(CCC(C)C(C)(C)C)[C@@H]1CC[C@H]2C3C[C@H](OS(O)(=S)=S)[C@H]4C[C@H](OS(O)(=S)=S)[C@@H](OS(O)(=S)=S)C[C@]4(C)[C@H]3CC[C@]12C (stereo partly drawn) (tested in a mixture with another compound)	4.7µM*	22µM*	-20%	-83*	u
COc1cc(C=c2c3ccccc3n3c2cc(-c2ccccc2)[n+]3C)cc(OC)c1OC	4.7µM*	-18%	-11%	x	0%
Cc1oc2c(O)c(O)ccc2c(=O)c1-c1ccccc1	-8%	6%	u	5	-4%
N#CC1=C2SCN(Cc3ccco3)CN2C(=O)CC1c1cccc2ccccc12 (stereo not drawn)	24µM*	u	3%	5	0%
Cc1cc2nc3c(=O)n(C4CCCCC4)c(=O)[nH]c3nc2cc1N	3µM*	u	-3%	-7	u
Cc1ccc(CN(Cc2ccco2)C(=O)COc2ccc(Cl)cc2)o1	x	-4%	x	x	x
O=C(/C(=N/N=C/c1ccc(O)c(O)c1O)c1ccccc1)c1ccccc1	7.5µM*	-12%	-7%	0	-1%
CCn1cc(C(=O)NCCc2ccc(Cl)cc2)c(=O)c2cc(S(=O)(=O)N3CCC(C)CC3)ccc21	x	-5%	x	x	x
CCc1ccc(-n2nc3ccc(NC(=O)COc4ccc(OC)cc4)cc3n2)cc1	x	-14%	x	x	x
Clc1ccccc1-c1nc(/C=N/N2CCOCC2)c2ccccn12	24µM*	u	-1%	-5	14%
CCCNC(=O)CCn1c(=S)oc2ccccc21	12µM*	u	1%	-1	-5%
C=CCn1c(SCC(=O)NC2CC2)nc2sc(CC)cc2c1=O	27µM*	-21%	u	-4	-3%
CCOc1cc(C(N)=O)cc(Cl)c1OCC	21µM*	-19%	2%	-2	-6%
CC(C)(C)OC(=O)N(CCc1ccccc1)Cc1cccc(OCc2cccc(NC(=O)c3ccccc3)c2)c1	24µM*	u	5%	x	-7%
O=C(NC(=S)Nc1ccc(Cl)c(C(=O)O)c1)c1ccco1	-29%	-13%	9%	6	0%
COc1ccc(-c2ccc(C(c3c(C)[nH][nH]c3=O)c3c(C)[nH][nH]c3=O)o2)c([N+](=O)[O-])c1	21µM*	u	-6%	-2	-2%
O=C(Nc1cc(S(=O)(=O)N2CCCCC2)ccc1O)c1ccccc1NS(=O)(=O)c1ccc(F)cc1	27µM*	2%	1%	-36	-4%
COCCCNC(=S)Nc1cccc2ncccc12	27µM*	-18%	1%	5	-3%
CC(C)/C=N/NC(=O)c1ccc(Cl)cc1	27µM*	u	-19%	-2	-2%
CC1=NN(c2ccc(F)cc2)C(=O)C1C(c1cccc(O)c1)c1c(C)[nH]n(-c2ccc(F)cc2)c1=O (stereo not drawn)	5.3µM*	-13%	1%	25	-7%
CCC(CCC(C)C1CCC2C3CCC4CC(O)CC[C@@]4(C)C3CC[C@@]12C)C(C)C (stereo partly drawn)	x	-3%	x	x	x
Cc1ccc(C23OCCN2CCn2nc4ccccc4c23)cc1 (stereo not drawn)	-15%	-9%	14%	16	0%
O=C(c1nn2c(C(F)(F)F)cc(-c3ccccc3)nc2c1Cl)N1CCOCC1	-11%	1%	-3%	3	-1%
O=C(O)Cn1c2ccccc2c2ccccc21	-6%	-4%	2%	2	-5%
Cc1cnc(=O)[nH]c1SCC(=O)c1ccc(F)cc1	12µM*	u	-4%	-2	-6%

High-throughput results as filed in PubChem BioAssay.
